Screening data as filed in PubChem.
Most compounds without a hit are left out; they make up all but 3.5% or so of the library.
mHTT CaM bind = mHTT-calmodulin interaction abrogation. P42858. AlphaScreen His-mHTT/GST-CaM binding, luminescence. inhibition, % at 15 µM. hit rate 3.6% among 190,000;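 note: 0% = both proteins with DMSO and 100% = one protein alone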
Target sequence (P42858 whole entry, looked up, stated change not applied): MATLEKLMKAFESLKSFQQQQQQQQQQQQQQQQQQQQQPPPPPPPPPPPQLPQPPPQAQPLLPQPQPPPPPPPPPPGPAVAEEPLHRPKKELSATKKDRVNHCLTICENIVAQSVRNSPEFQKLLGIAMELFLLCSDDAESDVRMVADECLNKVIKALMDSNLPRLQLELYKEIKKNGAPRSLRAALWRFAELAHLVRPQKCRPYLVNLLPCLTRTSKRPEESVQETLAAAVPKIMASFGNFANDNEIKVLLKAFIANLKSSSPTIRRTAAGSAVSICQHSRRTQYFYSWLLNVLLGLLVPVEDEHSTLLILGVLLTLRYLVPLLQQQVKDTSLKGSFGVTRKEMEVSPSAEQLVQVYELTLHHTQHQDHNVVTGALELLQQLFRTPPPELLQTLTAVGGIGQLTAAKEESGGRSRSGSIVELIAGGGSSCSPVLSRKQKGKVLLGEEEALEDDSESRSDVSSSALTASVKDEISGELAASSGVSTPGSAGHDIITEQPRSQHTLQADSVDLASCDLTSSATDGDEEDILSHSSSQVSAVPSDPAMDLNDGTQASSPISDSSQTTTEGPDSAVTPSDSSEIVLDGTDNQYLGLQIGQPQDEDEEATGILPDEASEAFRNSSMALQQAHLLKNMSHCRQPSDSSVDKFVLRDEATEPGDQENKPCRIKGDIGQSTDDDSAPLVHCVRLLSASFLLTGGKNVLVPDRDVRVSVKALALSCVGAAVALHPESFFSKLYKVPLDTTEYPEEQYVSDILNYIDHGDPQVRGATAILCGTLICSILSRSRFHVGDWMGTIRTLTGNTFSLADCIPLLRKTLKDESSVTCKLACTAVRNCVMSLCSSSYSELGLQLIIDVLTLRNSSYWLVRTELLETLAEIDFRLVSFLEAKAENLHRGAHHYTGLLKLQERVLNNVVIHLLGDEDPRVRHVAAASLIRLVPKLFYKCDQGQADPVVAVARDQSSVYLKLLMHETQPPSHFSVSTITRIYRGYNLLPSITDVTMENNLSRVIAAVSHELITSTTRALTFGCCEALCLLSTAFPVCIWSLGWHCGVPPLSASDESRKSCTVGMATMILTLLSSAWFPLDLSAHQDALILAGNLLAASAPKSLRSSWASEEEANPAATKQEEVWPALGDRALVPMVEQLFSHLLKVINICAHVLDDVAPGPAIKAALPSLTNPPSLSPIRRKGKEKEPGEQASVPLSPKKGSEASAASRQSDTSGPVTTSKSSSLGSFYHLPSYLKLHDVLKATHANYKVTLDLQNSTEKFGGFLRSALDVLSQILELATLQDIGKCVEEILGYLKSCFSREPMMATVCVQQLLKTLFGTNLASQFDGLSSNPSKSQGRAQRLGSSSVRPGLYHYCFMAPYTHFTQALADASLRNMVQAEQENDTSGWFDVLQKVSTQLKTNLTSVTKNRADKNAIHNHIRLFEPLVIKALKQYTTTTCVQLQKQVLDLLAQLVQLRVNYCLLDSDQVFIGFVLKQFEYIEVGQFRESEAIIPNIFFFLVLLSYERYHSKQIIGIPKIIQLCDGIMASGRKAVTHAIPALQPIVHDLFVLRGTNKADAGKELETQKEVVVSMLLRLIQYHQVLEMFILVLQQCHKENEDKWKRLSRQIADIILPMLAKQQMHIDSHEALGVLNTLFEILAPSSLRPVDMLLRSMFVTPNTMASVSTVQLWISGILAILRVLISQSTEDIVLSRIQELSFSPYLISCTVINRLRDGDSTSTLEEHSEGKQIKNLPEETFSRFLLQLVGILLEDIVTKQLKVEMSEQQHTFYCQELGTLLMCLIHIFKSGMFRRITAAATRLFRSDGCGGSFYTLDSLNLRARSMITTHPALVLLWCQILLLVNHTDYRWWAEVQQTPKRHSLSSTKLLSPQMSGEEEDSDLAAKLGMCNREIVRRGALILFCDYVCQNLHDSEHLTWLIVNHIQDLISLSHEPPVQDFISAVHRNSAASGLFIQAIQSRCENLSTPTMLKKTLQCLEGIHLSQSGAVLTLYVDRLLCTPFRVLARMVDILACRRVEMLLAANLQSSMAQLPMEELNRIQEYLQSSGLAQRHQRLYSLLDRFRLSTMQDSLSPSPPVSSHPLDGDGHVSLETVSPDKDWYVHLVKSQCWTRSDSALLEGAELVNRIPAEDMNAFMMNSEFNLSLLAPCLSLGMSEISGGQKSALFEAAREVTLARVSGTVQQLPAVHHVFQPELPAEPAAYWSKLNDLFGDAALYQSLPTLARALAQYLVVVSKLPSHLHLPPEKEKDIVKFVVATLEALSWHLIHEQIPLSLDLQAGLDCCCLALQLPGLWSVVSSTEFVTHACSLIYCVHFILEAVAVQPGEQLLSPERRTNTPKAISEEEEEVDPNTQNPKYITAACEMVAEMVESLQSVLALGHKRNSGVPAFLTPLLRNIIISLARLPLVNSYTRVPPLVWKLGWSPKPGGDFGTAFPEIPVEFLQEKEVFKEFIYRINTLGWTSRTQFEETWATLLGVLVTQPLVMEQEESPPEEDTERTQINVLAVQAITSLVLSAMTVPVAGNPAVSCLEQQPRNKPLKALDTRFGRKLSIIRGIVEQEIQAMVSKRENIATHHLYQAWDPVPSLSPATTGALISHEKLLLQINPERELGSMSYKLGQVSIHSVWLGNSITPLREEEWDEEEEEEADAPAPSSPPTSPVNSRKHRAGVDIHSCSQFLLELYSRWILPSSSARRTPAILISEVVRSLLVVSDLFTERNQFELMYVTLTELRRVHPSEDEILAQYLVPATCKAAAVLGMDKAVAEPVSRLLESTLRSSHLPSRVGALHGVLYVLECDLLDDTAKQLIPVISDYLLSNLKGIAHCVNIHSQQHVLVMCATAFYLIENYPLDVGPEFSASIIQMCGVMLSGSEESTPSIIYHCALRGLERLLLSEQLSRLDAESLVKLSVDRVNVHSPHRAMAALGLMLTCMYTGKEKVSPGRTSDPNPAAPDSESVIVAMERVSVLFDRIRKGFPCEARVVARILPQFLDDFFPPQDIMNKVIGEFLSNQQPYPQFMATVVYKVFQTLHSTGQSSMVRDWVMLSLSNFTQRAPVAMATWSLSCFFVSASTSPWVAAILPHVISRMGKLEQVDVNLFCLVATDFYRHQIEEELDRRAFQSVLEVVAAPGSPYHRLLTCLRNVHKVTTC
Pf apPOL block = Pf-apPOL DNA polymerase inhibition. Recombinant Pf-apPOL, molecular beacon fluorescence, 1.5 h. inhibition, % at 10 µM. hit rate 0.25% among 210,000. AID 1794808
Active calls of the source: *; · = no result given; ! = repeats disagree. Cut-off read from the data, not from the text of the source: active = inhibition above about 50%; inactive = the rest.

SMILES	mHTT CaM bind	Pf apPOL block
COc1ccc(NC(=O)CN2C(=O)C(c3ccccc3)=NC23CCCCCC3)cc1Cl	11	-9
CC(C)=CCc1c(O)cc(O)c2c1OC(c1ccccc1)CC2=O (centres undefined)	51*	-2
NNc1ccc2c(Cl)cc(Cl)c(O)c2n1	100*	-5
CC(=O)NCc1csc(C2CCCN(S(=O)(=O)c3ccccc3Cl)C2)n1 (centres undefined)	3	-2
CCOc1ccccc1C1CC(c2ccccc2)Nc2ncnn21 (centres undefined)	3	3
COc1ccc(C2Nc3ccc(Br)cc3C3C=CCC32)cc1[N+](=O)[O-] (centres undefined)	86*	-9
COC(=O)C1=C(C(=O)OC)[C@]2([C@@H]3C/C=C\CN[C@@H](Cc4ccccc4)C(=O)N3Cc3ccccc3)C=C[C@H]1O2	25	-3
O=C(Cc1cccc(F)c1)N1CCC(Nc2cccn3ncnc23)CC1	8	-5
COc1ccc(CN2CCc3nc(Nc4ccccc4OC)ncc3C2)c(OC)c1	44	-1
COc1ccc(CC(=O)N2CC3CC2CC3NS(C)(=O)=O)cc1 (centres undefined)	2	2
CC(O)CNc1c([N+](=O)[O-])c(=O)n(C)c2ccccc12 (centres undefined)	-1	70*
O=C(NCc1ccccc1F)C1COCC(=O)N1Cc1ccccc1 (centres undefined)	-3	1
O=C1C=CC(=O)N1c1ccccc1I	-1	2
COc1ccc(NC(=O)CSc2nc3ccc(C)cc3[nH]2)c([N+](=O)[O-])c1	2	-8
O=C(c1n[nH]c2c1CCCC2)N1CCCC(c2n[nH]c(C3CC3)n2)C1 (centres undefined)	8	7
CC(=O)Nc1nc2n(n1)C(c1ccccc1)C=C(c1ccccc1)N2 (centres undefined)	13	15
COc1ccc(NC(=O)N2CC3CCCN3c3ccccc32)c(OC)c1 (centres undefined)	90*	0
CCS(=O)(=O)N1CCc2[nH]nc(-c3ccc(C)cc3)c2C1	0	-3
Cc1ccc(C(=O)NCc2ccc(-n3ccnc3)cc2)cc1	13	-1
CCn1cc(C(=O)NCCc2cccs2)c(=O)c2cc(OC)ccc21	-4	6
CCOc1nc(NCCN2CCOCC2)nc(Nc2ccc(I)cc2)n1	57*	6
COc1ccccc1C(NC(=O)C1CCCCC1)c1ccc2cccnc2c1O (centres undefined)	100*	0
CCN1CCn2cc(C(=O)NCc3c(C)cc(C)cc3C)nc2C1	8	0
CC1C(=O)N(Cc2cn(CCC3OCCCO3)nn2)CCS(=O)(=O)N1Cc1ccc(-c2cccc(N(C)C)c2)cc1 (centres undefined)	40	-2
COc1cc(=O)n(-c2ccccc2C)nc1C(=O)Nc1ccc(OC(F)(F)F)cc1	21	-3
SMILES	mHTT CaM bind	Pf apPOL block
c1ccc(OCC2C[N+]34CCO[B-]3(OCC4)O2)cc1 (centres undefined)	-2	-7
Cc1cc(C)c2c(c1)C1C=CCC1C(c1ccc(C(=O)O)cc1)N2 (centres undefined)	74*	-1
COc1ccc(NC(=O)Cn2ccc3c(=O)[nH]ccc32)cc1Cl	24	78*
CCCN1C(=O)COc2ccc(-c3noc(C4CCC4)n3)cc21	-21	-1
Cc1ccccc1-n1nc2c(c1NC(=O)Cc1ccccc1)CS(=O)(=O)C2	5	-7
N#CC1=C(N)C(C#N)(C#N)C(c2ccc(Cl)cc2Cl)C2CCCC=C12 (centres undefined)	49	2
CCOC(=O)c1ccc(NC(=O)C2CC(=O)N(c3ccccc3)C2)cc1 (centres undefined)	-20	2
O=C1/C(=C/c2ccsc2)CS/C1=C\c1ccsc1	63*	-6
O=C(Nc1cc(Cl)cc(Cl)c1)c1ccc(F)c(S(=O)(=O)NC2CCCC2)c1	54*	31
CC1=NN(c2ccc(F)cc2)C(=O)/C1=C/c1ccc(N(C)C)cc1	10	-2
Cc1nc2cc(N=Cc3ccc(Br)cc3)ccc2n1C	5	53*
O=C1CSC(=NC(=O)NC2CCCCC2)N1	-6	2
Nc1ncnc2nc(Sc3c([N+](=O)[O-])cc(Br)c4nsnc34)[nH]c12	10	-2
CN1CCN(c2nc3ccc(NC(=O)c4ccc(Cl)s4)cc3s2)CC1	8	-10
Cc1cccc(NC2=C(N(C)C)C(=O)c3ccccc3C2=O)c1	19	-10
O=C(NCCCc1ccccc1)N(CCc1cccs1)C1CC1	-27	-16
C=CCNC(=O)N1CCN(C2=Nc3ccccc3Oc3ccc(C)cc32)CC1	36	-5
CC(=O)c1cccc(NS(=O)(=O)c2cc(Br)cc3c2N(C(=O)C2CC2)CC3)c1	18	-3
Cc1ccc(C2=NC(C(C)C)NC(c3cc(Br)ccc3O)C2)cc1 (centres undefined)	27	-3
O=C(Nc1nnc(Cc2ccc(F)cc2)o1)c1c[nH]c2ccccc12	38	-35
COc1ccc(C(=O)COc2ccc3cc(-c4ccc(OC)c(OC)c4)c(=O)oc3c2)cc1	-8	-74
N#Cc1cccc(CN2CCCC(c3nncn3-c3ccccc3)C2)c1 (centres undefined)	2	-2
COc1ccc(C)cc1NCc1ccncc1	13	-2
CC(C)Cc1nc(SCC(=O)Nc2ccc(S(N)(=O)=O)cc2)n[nH]1	-5	62*
Cc1ccc(N2C(=O)Nc3ccc(Br)cc3C2(O)C(=O)NC2CC2)cc1C (centres undefined)	-2	-6
SMILES	mHTT CaM bind	Pf apPOL block
CCOCCCNC(=O)C1CCN(Cc2cc3ccccc3n2Cc2ccccc2)CC1	76*	1
COc1cccc(C(=O)Nc2nnc(C3CC(=O)N(c4ccc(SC)cc4)C3)o2)c1 (centres undefined)	15	0
CC(C)C(C(=O)O)N1C(=O)C(=Cc2cccc(Br)c2)SC1=S (centres undefined)	59*	-31
Cc1ccc(C)c(N=Cc2cccc([N+](=O)[O-])c2)c1	1	6
COc1ccc(/C=C2/N=C(c3ccccc3)OC2=O)c(OC)c1OC	2	5
CC1(C)CC2(CC(C)(C)N1CCO)OCCO2	-1	·
CC1=NN(c2cc(Cl)cc(Cl)c2)C(=O)/C1=C/c1cccn1-c1ccc(S(N)(=O)=O)cc1	52*	-4
CC(C)C1C(=O)N(Cc2cn(Cc3ccco3)nn2)CCS(=O)(=O)N1Cc1ccc(-c2cccc(N(C)C)c2)cc1 (centres undefined)	65*	-4
Cc1c(Cc2ccc(Cl)cc2)c(NCCCn2ccnc2)n2c(nc3ccccc32)c1C#N	-5	1
CC1C(=O)N2CCCc3cc(NC(=O)COc4ccc5ccccc5c4)cc1c32 (centres undefined)	52*	-12
Cc1ccc(C(=O)N2CCC(CCNS(=O)(=O)c3c(C)noc3C)CC2)cc1	62*	-1
Cc1ccnc(NC(c2ccccc2[N+](=O)[O-])c2ccc3cccnc3c2O)c1 (centres undefined)	100*	-3
COc1ccc(-c2ccc(CN3C(CC(C)C)C(=O)N(Cc4cn(CC5CCCCC5)nn4)CCS3(=O)=O)cc2)cc1OC (centres undefined)	15	0
CC1(C)CC(=O)C2=C(C1)Nc1ccccc1NC2c1ccc(Cl)c(Cl)c1 (centres undefined)	66*	0
